For this assay, the target named is furin, P09958. Nature of the assay: furin cleavage Z-score vs untreated control; higher = more cleavage, active = 3.5 or more, inactive = 1 or less, 8 variable residues between constant flanks. The method, then: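 Multiplexed peptide-cDNA fusion cleavage assay. 8-mer variable peptides flanked by constant Cys-Ala (N-term) and Ala-Gly-Asn-Ala-Ser-Ala-Ser-Ala (C-term) and conjugated to a cDNA oligonucleotide were bead-immobilised via the N-terminus. They were treated with purified furin at a 1:10 enzyme:substrate ratio in 50 mM HEPES pH 7.5, 1 mM CaCl2, 100 mM NaCl for 7.5, 15 or 30 min. Released cDNA was counted by next-generation sequencing, and log counts versus no-furin controls were lowess-adjusted and converted to robust Z-scores.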
Chain of furin, P09958 (P09958 whole entry, the tested form may be a part): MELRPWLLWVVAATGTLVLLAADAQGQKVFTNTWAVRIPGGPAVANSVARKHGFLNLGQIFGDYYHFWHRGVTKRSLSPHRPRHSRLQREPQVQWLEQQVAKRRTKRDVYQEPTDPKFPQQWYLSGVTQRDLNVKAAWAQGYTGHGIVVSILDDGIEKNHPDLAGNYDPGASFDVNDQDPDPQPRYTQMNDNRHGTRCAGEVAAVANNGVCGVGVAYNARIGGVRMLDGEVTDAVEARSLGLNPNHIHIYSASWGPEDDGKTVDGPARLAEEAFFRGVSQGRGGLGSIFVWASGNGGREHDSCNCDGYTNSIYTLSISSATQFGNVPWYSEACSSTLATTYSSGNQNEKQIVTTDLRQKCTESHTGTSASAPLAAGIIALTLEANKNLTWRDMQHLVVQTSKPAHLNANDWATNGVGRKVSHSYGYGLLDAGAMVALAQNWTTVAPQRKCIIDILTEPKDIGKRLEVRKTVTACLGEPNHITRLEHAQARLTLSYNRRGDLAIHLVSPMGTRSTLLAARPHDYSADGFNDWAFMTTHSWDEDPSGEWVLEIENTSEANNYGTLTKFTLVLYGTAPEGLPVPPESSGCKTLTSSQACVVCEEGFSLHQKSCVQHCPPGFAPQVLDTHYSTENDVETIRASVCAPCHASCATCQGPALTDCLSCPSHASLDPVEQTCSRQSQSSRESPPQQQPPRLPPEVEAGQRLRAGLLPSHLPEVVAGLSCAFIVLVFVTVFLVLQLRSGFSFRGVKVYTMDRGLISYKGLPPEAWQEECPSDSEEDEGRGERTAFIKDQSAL

The other results are listed elsewhere or left out. No count for the full screen is at hand.

CAAQAPPPSWAGNASASA [HC959]: the “furin cleavage Z-score” value is -0.328 (inactive) (7.5 min), 0.141 (inactive) (15 min) and -1.2 (inactive) (30 min).

For the sequence CAGQSWVKRDAGNASASA [FS-331], the “furin cleavage Z-score” value runs as follows: (7.5 min) 1.45; (15 min) 0.512 (inactive); (30 min) 1.11.

For CAANHVVKRDAGNASASA [FS-642], the “furin cleavage Z-score” value reads like this: (7.5 min) 8.87 (active); (15 min) 11.8 (active); (30 min) 8.5 (active).

For the sequence CAINKRVKRDAGNASASA [FS-253], the “furin cleavage Z-score” value runs as follows: (7.5 min) 7.21 (active); (15 min) 5.79 (active); (30 min) 4.98 (active).

As for CATHINSVWKAGNASASA [HC1429], the “furin cleavage Z-score” value (7.5 min) was -0.832 (inactive), the “furin cleavage Z-score” value (15 min) was -2.14 (inactive) and the “furin cleavage Z-score” value (30 min) was -0.179 (inactive).

With CAEVPTSTWVAGNASASA [HC2199], the “furin cleavage Z-score” value is, setting by setting: (7.5 min) 0.334 (inactive); (15 min) -2.59 (inactive); (30 min) -0.0938 (inactive).

As for CATQPCSGSWAGNASASA [HC1862], the “furin cleavage Z-score” value (7.5 min) was 0.195 (inactive), the “furin cleavage Z-score” value (15 min) is -1.61 (inactive) and the “furin cleavage Z-score” value (30 min) was 0.946 (inactive).

Take CAEVPCHLPSAGNASASA [HC2365]: the “furin cleavage Z-score” value runs as follows: (7.5 min) 0.888 (inactive); (15 min) 0.887 (inactive); (30 min) 2.28.

In the case of CAPVLRGQAGAGNASASA [FS-3180], the “furin cleavage Z-score” value runs as follows: (7.5 min) -0.625 (inactive); (15 min) 0.202 (inactive); (30 min) -0.205 (inactive).

Turning to CAGSNRKVREAGNASASA [FS-435], the “furin cleavage Z-score” value is 10.8 (active) (7.5 min), 11.2 (active) (15 min) and 7.92 (active) (30 min).

CAPVVFSQMEAGNASASA [HC647]: the “furin cleavage Z-score” value is 1.38 (7.5 min), 1.32 (15 min) and 0.561 (inactive) (30 min).

For the sequence CAPQSRGRREAGNASASA [FS-476], the “furin cleavage Z-score” value runs as follows: (7.5 min) 13.1 (active); (15 min) 13.2 (active); (30 min) 8.24 (active).

CAGSMRANRIAGNASASA [FS-1128]: the “furin cleavage Z-score” value runs as follows: (7.5 min) -0.706 (inactive); (15 min) 0.0659 (inactive); (30 min) 0.059 (inactive).

As for CAGSKRSRREAGNASASA [FS-1207], the “furin cleavage Z-score” value (7.5 min) was 11.5 (active), the “furin cleavage Z-score” value (15 min) was 11.8 (active) and the “furin cleavage Z-score” value (30 min) is 7.54 (active).

Regarding CAPESRKRREAGNASASA [FS-368], the “furin cleavage Z-score” value is 13.9 (active) (7.5 min), 14.4 (active) (15 min) and 11.3 (active) (30 min).

Consider CAGCVPCVREAGNASASA [HC273], for which the “furin cleavage Z-score” value reads like this: (7.5 min) 0.467 (inactive); (15 min) 0.158 (inactive); (30 min) 1.81.

CAGQKRSRSRAGNASASA [FS-2862]: the “furin cleavage Z-score” value was 0.426 (inactive) (7.5 min), -2.34 (inactive) (15 min) and 0.754 (inactive) (30 min).

Take CAGSGPDQRPAGNASASA [HC399]: the “furin cleavage Z-score” value is, setting by setting: (7.5 min) -0.948 (inactive); (15 min) 0.971 (inactive); (30 min) -0.827 (inactive).
